Laboratory results taken from PubChem BioAssay AID1159580 (chemical genetic matrix, 2015).
The campaign covered roughly 5,500 compounds. About 2,000 (36%) were called active. Not shown: some 18% with an inconclusive outcome. Cut-off read from the data, not from the text of the source: active = normalized growth mostly below about 0.91 (no sharp cut-off); inconclusive = no clear call, values can overlap the other calls; inactive = mostly above about 0.92. This is one part of the list.

Assay: chemical genetic growth profiling, strain panel (AID 1159580);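 note: tested at 20 µM; growth read once vehicle control cultures reached saturation at 30 °C; 1 = growth at the plate median or of vehicle wells; lower values mean less growth of the strain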
Conditions: growth OD
[1] = S. cerevisiae deletion strains, locus YDL101C, strain DUN1, stronger effect = lower value
[2] = S. cerevisiae deletion strains, locus YHR030C, strain SLT2, stronger effect = lower value
[3] = S. cerevisiae deletion strains, locus YAL013W, strain DEP1, stronger effect = lower value
[4] = S. cerevisiae deletion strains, locus YBR229C, strain ROT2, stronger effect = lower value
[5] = S. cerevisiae deletion strains, locus YDR150W, strain NUM1, stronger effect = lower value
[6] = S. cerevisiae deletion strains, locus YEL061C, strain CIN8, stronger effect = lower value
[7] = S. cerevisiae deletion strains, locus YGR078C, strain PAC10, stronger effect = lower value
[8] = S. cerevisiae deletion strains, locus YHR087W, strain rtc3, stronger effect = lower value
[9] = S. cerevisiae deletion strains, locus YJR043C, strain POL32, stronger effect = lower value
[10] = S. cerevisiae deletion strains, locus YJR075W, strain HOC1, stronger effect = lower value
[11] = S. cerevisiae deletion strains, locus YLR039C, strain RIC1, stronger effect = lower value
[12] = S. cerevisiae deletion strains, locus YLR058C, strain SHM2 (second series), stronger effect = lower value
[13] = S. cerevisiae deletion strains, locus YLR085C, strain ARP6, stronger effect = lower value
[14] = S. cerevisiae deletion strains, locus YLR262C, strain YPT6, stronger effect = lower value
[15] = S. cerevisiae deletion strains, locus YML094W, strain GIM5, stronger effect = lower value
[16] = S. cerevisiae deletion strains, locus YMR219W, strain ESC1, stronger effect = lower value
[17] = S. cerevisiae deletion strains, locus YMR263W, strain SAP30, stronger effect = lower value
[18] = S. cerevisiae deletion strains, locus YNL153C, strain GIM3, stronger effect = lower value
[19] = S. cerevisiae deletion strains, locus YNL298W, strain CLA4 (second series), stronger effect = lower value
[20] = S. cerevisiae deletion strains, locus YNL322C, strain KRE1, stronger effect = lower value
[21] = S. cerevisiae deletion strains, locus YNR030W, strain Alg12, stronger effect = lower value
[22] = S. cerevisiae deletion strains, locus YPL055C, strain LGE1, stronger effect = lower value
[23] = S. cerevisiae deletion strains, locus YPL241C, strain CIN2, stronger effect = lower value
[24] = S. cerevisiae deletion strains, locus YPR135W, strain CTF4, stronger effect = lower value

Measured: normalized growth

Cc1cc(C(=O)O/N=C(/N)CSc2ncccc2C(F)(F)F)no1
active: S. cerevisiae deletion strains, locus YLR113W, strain HOG1, stronger effect = lower value 0.789 | S. cerevisiae deletion strains, locus YPL256C, strain CLN2, stronger effect = lower value 0.824
inactive: S. cerevisiae deletion strains, locus YAR019C, strain CDC15, stronger effect = lower value 0.997 | S. cerevisiae deletion strains, locus YBL105C, strain PKC1, stronger effect = lower value 0.993 | S. cerevisiae deletion strains, locus YBR135W, strain CKS1, stronger effect = lower value 0.994 | S. cerevisiae deletion strains, locus YBR136W, strain MEC1, stronger effect = lower value 0.992 | S. cerevisiae deletion strains, locus YBR160W, strain CDC28, stronger effect = lower value 0.988 | S. cerevisiae deletion strains, locus YDL017W, strain CDC7, stronger effect = lower value 0.995 | S. cerevisiae deletion strains, locus YDL028C, strain MPS1, stronger effect = lower value 0.993 | [1] 1.01 | S. cerevisiae deletion strains, locus YDL108W, strain KIN28, stronger effect = lower value 0.996 | S. cerevisiae deletion strains, locus YDL132W, strain cdc53, stronger effect = lower value 0.99 | S. cerevisiae deletion strains, locus YDL214C, strain PRR2, stronger effect = lower value 0.999 | S. cerevisiae deletion strains, locus YDR052C, strain DBF4, stronger effect = lower value 0.998 | S. cerevisiae deletion strains, locus YDR054C, strain cdc34, stronger effect = lower value 0.989 | S. cerevisiae deletion strains, locus YDR226W, strain ADK1, stronger effect = lower value 0.991 | S. cerevisiae deletion strains, locus YDR477W, strain SNF1, stronger effect = lower value 1 | S. cerevisiae deletion strains, locus YER123W, strain YCK3, stronger effect = lower value 1.01 | S. cerevisiae deletion strains, locus YER133W, strain GLC7, stronger effect = lower value 1.01 | S. cerevisiae deletion strains, locus YFL009W, strain cdc4, stronger effect = lower value 0.999 | S. cerevisiae deletion strains, locus YFL029C, strain CAK1, stronger effect = lower value 0.998 | S. cerevisiae deletion strains, locus YFR003C, strain YPI1, stronger effect = lower value 0.993 | S. cerevisiae deletion strains, locus YFR019W, strain FAB1, stronger effect = lower value 1 | S. cerevisiae deletion strains, locus YFR028C, strain CDC14, stronger effect = lower value 0.994 | S. cerevisiae deletion strains, locus YGR040W, strain KSS1, stronger effect = lower value 1.02 | S. cerevisiae deletion strains, locus YGR052W, strain FMP48, stronger effect = lower value 0.995 | S. cerevisiae deletion strains, locus YGR092W, strain DBF2, stronger effect = lower value 1.02 | [2] 0.957 | S. cerevisiae deletion strains, locus YHR079C, strain IRE1, stronger effect = lower value 0.772 | S. cerevisiae deletion strains, locus YHR082C, strain KSP1, stronger effect = lower value 1.17 | S. cerevisiae deletion strains, locus YHR205W, strain SCH9, stronger effect = lower value 1 | S. cerevisiae deletion strains, locus YIL147C, strain SLN1, stronger effect = lower value 0.991 | S. cerevisiae deletion strains, locus YJL095W, strain BCK1, stronger effect = lower value 0.841 | S. cerevisiae deletion strains, locus YJL128C, strain PBS2, stronger effect = lower value 0.983 | S. cerevisiae deletion strains, locus YJL157C, strain FAR1, stronger effect = lower value 1.01 | S. cerevisiae deletion strains, locus YJR016C, strain ILV3, stronger effect = lower value 0.997 | S. cerevisiae deletion strains, locus YJR066W, strain TOR1 (second series), stronger effect = lower value 1 | S. cerevisiae deletion strains, locus YJR066W, strain TOR1, stronger effect = lower value 1.14 | S. cerevisiae deletion strains, locus YKL048C, strain ELM1, stronger effect = lower value 1.01 | S. cerevisiae deletion strains, locus YKL067W, strain YNK1, stronger effect = lower value 0.993 | S. cerevisiae deletion strains, locus YKL101W, strain HSL1, stronger effect = lower value 1 | S. cerevisiae deletion strains, locus YKL193C, strain SDS22, stronger effect = lower value 0.989 | S. cerevisiae deletion strains, locus YKL203C, strain TOR2, stronger effect = lower value 1.08 | S. cerevisiae deletion strains, locus YLR133W, strain CKI1, stronger effect = lower value 1.01 | S. cerevisiae deletion strains, locus YLR403W, strain SFP1, stronger effect = lower value 1.02 | S. cerevisiae deletion strains, locus YML070W, strain DAK1, stronger effect = lower value 0.995 | S. cerevisiae deletion strains, locus YMR001C, strain CDC5, stronger effect = lower value 0.997 | S. cerevisiae deletion strains, locus YMR205C, strain PFK2 (second series), stronger effect = lower value 1.02 | S. cerevisiae deletion strains, locus YMR277W, strain FCP1, stronger effect = lower value 0.994 | S. cerevisiae deletion strains, locus YNL006W, strain LST8, stronger effect = lower value 0.999 | S. cerevisiae deletion strains, locus YNL020C, strain ARK1, stronger effect = lower value 1.01 | S. cerevisiae deletion strains, locus YNL161W, strain CBK1, stronger effect = lower value 0.996 | S. cerevisiae deletion strains, locus YNL183C, strain NPR1, stronger effect = lower value 0.933 | S. cerevisiae deletion strains, locus YNL207W, strain RIO2, stronger effect = lower value 0.997 | S. cerevisiae deletion strains, locus YNL222W, strain SSU72, stronger effect = lower value 0.978 | S. cerevisiae deletion strains, locus YNL307C, strain MCK1 (second series), stronger effect = lower value 1.01 | S. cerevisiae deletion strains, locus YOL078W, strain AVO1, stronger effect = lower value 0.998 | S. cerevisiae deletion strains, locus YOL136C, strain PFK27, stronger effect = lower value 1.01 | S. cerevisiae deletion strains, locus YOR061W, strain CKA2, stronger effect = lower value 1.02 | S. cerevisiae deletion strains, locus YOR119C, strain RIO1, stronger effect = lower value 1.04 | S. cerevisiae deletion strains, locus YOR231W, strain MKK1, stronger effect = lower value 0.792 | S. cerevisiae deletion strains, locus YOR329C, strain SCD5, stronger effect = lower value 0.995 | S. cerevisiae deletion strains, locus YPL031C, strain PHO85, stronger effect = lower value 1 | S. cerevisiae deletion strains, locus YPL153C, strain RAD53, stronger effect = lower value 0.997 | S. cerevisiae deletion strains, locus YPL204W, strain HRR25, stronger effect = lower value 1.01 | S. cerevisiae deletion strains, locus YPL209C, strain IPL1, stronger effect = lower value 0.992 | S. cerevisiae deletion strains, locus YPR025C, strain CCL1, stronger effect = lower value 0.999 | S. cerevisiae deletion strains, locus YPR106W, strain ISR1, stronger effect = lower value 0.997 | S. cerevisiae deletion strains, locus YPR111W, strain DBF20, stronger effect = lower value 0.993 | S. cerevisiae deletion strains, strain NNK1, stronger effect = lower value 1.01 | S. cerevisiae deletion strains, strain TSCII, stronger effect = lower value 0.99

CCOC(=O)c1c(SC)[nH]c2c(C(F)(F)F)cccc2c1=O
inactive: [3] 0.996 | [4] 0.991 | [1] 0.99 | S. cerevisiae deletion strains, locus YDL134C, strain PPH21, stronger effect = lower value 0.959 | [5] 0.939 | [6] 1.02 | [7] 0.998 | S. cerevisiae deletion strains, locus YGR229C, strain SMI1, stronger effect = lower value 0.989 | [2] 0.975 | [8] 0.975 | [9] 0.982 | [10] 0.992 | S. cerevisiae deletion strains, locus YKL190W, strain CNB1, stronger effect = lower value 1 | [11] 0.917 | [12] 1 | [13] 0.977 | [14] 0.997 | [15] 0.986 | [16] 1 | [17] 1.03 | [18] 0.986 | [19] 1.01 | [20] 1 | [21] 0.977 | [22] 0.936 | [23] 0.982 | [24] 0.927

COC(=O)c1cn(Cc2ccc(C(F)(F)F)cc2)cc(F)c1=O
inactive: [3] 1.02 | [4] 0.996 | [1] 0.996 | [5] 0.923 | [6] 0.998 | [7] 1 | [2] 1.08 | [8] 1 | S. cerevisiae deletion strains, locus YJL187C, strain SWE1, stronger effect = lower value 1.04 | [9] 0.99 | [10] 1 | [11] 1.02 | [12] 0.996 | [13] 1.09 | [14] 1.04 | [15] 1.03 | [16] 1 | [17] 0.931 | S. cerevisiae deletion strains, locus YNL128W, strain TEP1, stronger effect = lower value 1.01 | [18] 0.988 | [19] 1.02 | [20] 1.01 | [21] 1.02 | S. cerevisiae deletion strains, locus YOL006C, strain TOP1, stronger effect = lower value 1.04 | [22] 0.921 | [23] 1.01 | [24] 1.05 | S. cerevisiae strains, strain wild type, stronger effect = lower value 1.02
